Results: PubChem BioAssay
Activity calls are given as the source filed them.

Experiments:
[1] = tested on: PRMT1 (protein arginine N-methyltransferase 1); assay: small molecules binding arginine methyltransferase PRMT1 – biochemical, small-molecule microarray, 635 nm fluorescence, primary screen (AID 1088); conditions: higher = more signal;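 also: binding of Prmt1 protein to compounds spotted on small-molecule microarray slides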
[2] = growth effects on S. cerevisiae YJM789 – YJM789 clinical isolate, OD600, 24 h, basal, primary screen (AID 1089); conditions: higher = more signal, called active from +8 up or from −8 down;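 also: growth of clinical yeast isolate S. cerevisiae YJM 789 seeded 1000 cells per well; test concentration not given here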
[3] = S. pombe growth modifiers, basal conditions – strain 972, OD600, 24 h, no modulator, primary screen (AID 1090);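 also: basal condition with compound alone and no growth modifier present; test concentration not given here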; conditions: S. pombe 972 growth, higher = more signal, called active from +8 up or from −8 down
[4] = budding yeast growth modifiers under rapamycin – strain BY4716, OD600, 96 h, primary screen (AID 1091); also: test concentration not given here; conditions: S. cerevisiae BY4716 + rapamycin, higher = more signal, called active from +8 up or from −8 down
[5] = target: Torsin-1A-interacting protein 2 (Homo sapiens) (UniProt Q8NFQ8); assay: small molecules binding lysate-expressed LULL1 – cell lysate, human LULL1 lysate, 635/667 nm fluorescence, primary screen (AID 1092); conditions: small-molecule microarray, hLULL1 lysate binding, 635 nm fluorescence; higher = more signal;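 also: probe is lysate of COS7 cells overexpressing human LULL1; score merges per-feature 667 nm fluorescence with signal-to-noise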
Chain of Torsin-1A-interacting protein 2 (Homo sapiens) (Q8NFQ8 whole entry, looked up): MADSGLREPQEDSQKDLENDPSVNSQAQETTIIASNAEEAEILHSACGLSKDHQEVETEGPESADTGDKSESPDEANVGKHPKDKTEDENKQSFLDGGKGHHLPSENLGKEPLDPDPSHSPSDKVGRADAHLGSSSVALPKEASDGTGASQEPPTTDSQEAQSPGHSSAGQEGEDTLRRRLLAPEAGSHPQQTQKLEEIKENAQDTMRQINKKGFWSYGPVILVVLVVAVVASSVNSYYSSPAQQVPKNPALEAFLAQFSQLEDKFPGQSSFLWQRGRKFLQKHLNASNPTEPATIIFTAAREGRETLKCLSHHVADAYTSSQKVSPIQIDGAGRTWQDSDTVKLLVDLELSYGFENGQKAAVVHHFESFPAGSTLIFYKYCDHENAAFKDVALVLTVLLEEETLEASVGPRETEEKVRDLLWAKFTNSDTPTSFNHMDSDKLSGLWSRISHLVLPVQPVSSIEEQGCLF

[6] = optical density change of DRC41 E. coli – strain DRC41, OD650, 24 h, E. coli filamentation project, primary screen (AID 1093);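 also: MC1000 strain lacking acrAB efflux and sulA so SOS filamentation is blocked; test concentration not given here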; conditions: E. coli DRC41 growth, higher = more signal, called active from +8 up or from −8 down
[7] = probe aLefty2 binding to arrayed compounds – biochemical, biotinylated probe, 635/667 nm fluorescence, primary screen (AID 1094); conditions: small-molecule microarray, higher = more signal;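 also: score merges spot fluorescence near 667 nm with spot signal-to-noise ratio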
[8] = tested on: Noggin (protein binding on small-molecule microarray); assay: small molecules binding Noggin protein – biochemical, 635/667 nm fluorescence, primary screen (AID 1095); conditions: 635 nm fluorescence, higher = more signal;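 also: score merges 667 nm feature fluorescence with signal to noise over triplicate slides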
[9] = target: Neurogenic locus notch homolog protein 3 (Homo sapiens) (UniProt Q9UM47); assay: small molecules binding NOTCH3 protein – biochemical, 635/667 nm fluorescence, primary screen (AID 1096); conditions: small-molecule microarray, 635 nm fluorescence, higher = more signal
Chain of Neurogenic locus notch homolog protein 3 (Homo sapiens) (Q9UM47 whole entry, looked up): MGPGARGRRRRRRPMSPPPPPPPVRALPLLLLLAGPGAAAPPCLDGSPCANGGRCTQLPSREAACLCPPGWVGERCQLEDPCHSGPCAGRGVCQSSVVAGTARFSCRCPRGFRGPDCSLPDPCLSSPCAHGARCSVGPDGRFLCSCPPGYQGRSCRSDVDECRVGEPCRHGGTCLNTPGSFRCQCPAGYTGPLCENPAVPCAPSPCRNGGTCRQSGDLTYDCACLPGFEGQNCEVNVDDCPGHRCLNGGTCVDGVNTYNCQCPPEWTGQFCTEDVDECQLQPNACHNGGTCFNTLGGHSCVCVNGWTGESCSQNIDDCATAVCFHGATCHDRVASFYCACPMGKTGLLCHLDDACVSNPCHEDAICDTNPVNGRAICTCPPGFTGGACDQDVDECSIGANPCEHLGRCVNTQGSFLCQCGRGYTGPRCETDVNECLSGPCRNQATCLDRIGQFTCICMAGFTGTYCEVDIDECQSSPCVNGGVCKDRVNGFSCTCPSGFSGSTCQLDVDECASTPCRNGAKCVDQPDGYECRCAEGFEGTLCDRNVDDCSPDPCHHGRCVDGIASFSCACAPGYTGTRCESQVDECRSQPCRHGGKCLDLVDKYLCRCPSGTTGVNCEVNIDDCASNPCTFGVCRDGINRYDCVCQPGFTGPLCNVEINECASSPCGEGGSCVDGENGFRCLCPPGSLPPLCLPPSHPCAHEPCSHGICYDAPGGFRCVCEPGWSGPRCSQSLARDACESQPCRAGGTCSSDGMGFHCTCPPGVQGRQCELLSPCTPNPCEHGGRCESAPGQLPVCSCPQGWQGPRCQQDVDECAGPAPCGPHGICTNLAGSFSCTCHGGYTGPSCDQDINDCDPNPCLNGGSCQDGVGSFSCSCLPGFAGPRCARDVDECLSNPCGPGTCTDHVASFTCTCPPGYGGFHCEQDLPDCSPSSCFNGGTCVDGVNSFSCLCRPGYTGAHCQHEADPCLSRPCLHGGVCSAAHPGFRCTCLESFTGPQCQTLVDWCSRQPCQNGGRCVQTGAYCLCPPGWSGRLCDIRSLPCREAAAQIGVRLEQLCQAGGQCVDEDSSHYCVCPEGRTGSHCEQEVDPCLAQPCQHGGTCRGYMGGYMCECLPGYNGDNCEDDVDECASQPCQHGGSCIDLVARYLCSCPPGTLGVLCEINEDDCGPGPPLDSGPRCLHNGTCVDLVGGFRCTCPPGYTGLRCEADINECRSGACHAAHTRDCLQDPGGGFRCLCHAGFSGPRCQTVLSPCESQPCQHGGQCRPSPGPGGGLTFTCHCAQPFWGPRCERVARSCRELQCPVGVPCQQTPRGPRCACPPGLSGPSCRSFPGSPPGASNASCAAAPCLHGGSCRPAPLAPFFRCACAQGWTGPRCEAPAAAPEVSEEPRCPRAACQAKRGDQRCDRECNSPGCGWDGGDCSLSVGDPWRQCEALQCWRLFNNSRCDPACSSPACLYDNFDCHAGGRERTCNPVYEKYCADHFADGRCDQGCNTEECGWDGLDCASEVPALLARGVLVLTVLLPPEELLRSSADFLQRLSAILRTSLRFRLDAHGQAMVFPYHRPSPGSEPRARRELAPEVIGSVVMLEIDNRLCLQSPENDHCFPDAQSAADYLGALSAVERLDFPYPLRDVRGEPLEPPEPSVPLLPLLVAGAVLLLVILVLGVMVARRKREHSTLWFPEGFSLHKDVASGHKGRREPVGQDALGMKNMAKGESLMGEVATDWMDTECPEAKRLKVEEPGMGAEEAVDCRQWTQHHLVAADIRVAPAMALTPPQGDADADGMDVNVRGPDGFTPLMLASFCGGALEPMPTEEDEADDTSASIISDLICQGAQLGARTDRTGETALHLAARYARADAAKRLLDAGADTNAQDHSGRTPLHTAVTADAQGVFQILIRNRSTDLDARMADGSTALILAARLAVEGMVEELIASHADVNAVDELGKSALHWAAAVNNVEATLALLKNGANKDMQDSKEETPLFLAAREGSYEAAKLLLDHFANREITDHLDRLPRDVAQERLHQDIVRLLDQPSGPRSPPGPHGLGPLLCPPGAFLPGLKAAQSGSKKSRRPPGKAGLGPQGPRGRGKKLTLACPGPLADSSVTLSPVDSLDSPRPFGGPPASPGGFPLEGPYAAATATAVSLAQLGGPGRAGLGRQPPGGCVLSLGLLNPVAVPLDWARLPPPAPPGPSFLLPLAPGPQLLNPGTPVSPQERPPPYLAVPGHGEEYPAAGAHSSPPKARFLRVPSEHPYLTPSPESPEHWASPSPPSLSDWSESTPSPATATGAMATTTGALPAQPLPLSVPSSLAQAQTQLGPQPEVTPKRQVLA

[10] = probe aEGFR binding to arrayed compounds – biochemical, biotinylated probe, 635/667 nm fluorescence, primary screen (AID 1097); conditions: small-molecule microarray, higher = more signal;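 also: probe is a biotinylated anti-EGFR antibody binding compounds printed on slides; score combines fluorescence near 667 nm and signal to noise of each spot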

Compound | composite z-score [1] | z-score [2] | z-score [3] | z-score [4] | composite z-score [5] | z-score [6] | composite z-score [7] | composite z-score [8] | composite z-score [9] | composite z-score [10]
NCCCCCNC(=O)[C@H]1C[C@H]2C(=O)NCC(=O)N2[C@H]1c1cccc(OCCO)c1 | 1.31 | -0.155 (inactive) | -1.02 (inactive) | -0.189 (inactive) | 2.34 | 0.946 (inactive) | -0.0766 | 1.33 | 0.6 | 0.0311
COC(=O)[C@@]1(Cc2ccccc2)[C@H]2c3cc(C(=O)N(C)C)n(Cc4c(-c5ccccc5)noc4C)c3C[C@H]2CN1C(=O)c1ccccc1 | -0.248 | 0.315 (inactive) | 0.555 (inactive) | 2.84 (inactive) | 2.7 | -1.07 (inactive) | 0.531 | -0.452 | 0.303 | 0.235
COc1ccc(C#Cc2ccc3c(c2)[C@]2(C(=O)N3)[C@H](c3ccc(O)cc3)N3[C@H](c4ccccc4)[C@H](c4ccccc4)OC(=O)[C@H]3[C@@H]2C(=O)N2CCCCCCC2)cc1 | 1.55 | -1.51 (inactive) | -0.0733 (inactive) | 1.15 (inactive) | 4.08 | 0.484 (inactive) | 1.61 | 1.86 | 1.07 | 0.778
O=C1C2C=CC(C(O)c3ccc(F)cc3)N(Nc3ccccc3)C2C(=O)N1c1ccccc1 (stereo not given) | 0.435 | 0.874 (inactive) | 1.31 (inactive) | 1.59 (inactive) | 3.15 | -0.754 (inactive) | 0.388 | -1.2 | 0.246 | -0.0111
COCC1=C2[C@@H](CCc3ccccc3)OB(O)C[C@@H]2[C@@H]2C(=O)N(Cc3ccccc3)C(=O)[C@@H]2C1 | 0.229 | -0.471 (inactive) | -1.22 (inactive) | -0.37 (inactive) | 0.295 | -0.715 (inactive) | -0.155 | 0.198 | -0.0497 | -0.132
C=CCC(OC(C)=O)[C@@H]1[C@@H](N(Cc2ccc(-c3cccc(C(F)(F)F)c3)o2)C(=O)c2ccc(C)cc2)c2cc(OCCCO)ccc2N1C(=O)c1ccc(-c2ccccc2)cc1 (stereo not given in full) | 0.0003 | 0.0652 (inactive) | -1.07 (inactive) | 0.271 (inactive) | 0.476 | 1.03 (inactive) | -0.194 | 0.507 | 0.46 | -0.139
CC(C)(C)OC(=O)CC[C@@]1(C(=O)O)N=C(c2ccc(OCCCO)cc2)O[C@@H]1c1ccccc1N=[N+]=[N-] | 1.15 | 0.949 (inactive) | 0.419 (inactive) | -0.286 (inactive) | 2.15 | 0.484 (inactive) | 0.553 | -0.569 | 0.104 | 0.325
COC(=O)c1ccc(OC)c(/C=C\CC(OC(C)=O)c2ccccc2)c1 (stereo not given) | 0.31 | -1.71 (inactive) | -1.34 (inactive) | -0.0987 (inactive) | 0.879 | 0.759 (inactive) | -0.208 | 0.0928 | 0.275 | -0.115
CCCN1C(=O)[C@@]2(CCC(=O)OC(C)(C)C)N=C(c3ccc(OCCCO)cc3)O[C@H]2c2ccccc21 | 1.56 | -1.25 (inactive) | -1.19 (inactive) | 1.51 (inactive) | 2.64 | 1.2 (inactive) | 0.0272 | 1.82 | 0.518 | -0.0371
CCOC(=O)C[C@H]1[C@H](OC(=O)c2ccc(-c3ccccc3)cc2)[C@@H](NC(=O)Cc2ccc(OC)cc2)c2cc(OCCCO)ccc2N1C(=O)c1ccc2ccccc2n1 | 0.532 | -0.914 (inactive) | 0.56 (inactive) | 0.0126 (inactive) | 1.73 | -0.733 (inactive) | -0.0561 | 0.587 | 0.317 | 0.223
O=C1C=CC(=O)[C@@H]2CC(COc3ccccc3)=C3[C@@H](CCc4ccccc4)OB(O)C[C@@H]3[C@H]12 | 0.702 | 0.168 (inactive) | -8.15 (active) | 0.203 (inactive) | -0.188 | -0.125 (inactive) | -0.289 | 0.533 | 0.49 | 0.0338
C=CC[C@@H](OC(=O)Nc1ccc(OC)cc1)c1ccc(O)c2ccccc12 | 1.28 | -23.6 (active) | -19.6 (active) | -1.31 (inactive) | 2.28 | 1.05 (inactive) | -0.142 | 1.46 | 1.05 | 0.0225
CCCCCCc1nc(CCCc2cc3c(c(CCCCCC)n2)[Si](C(C)C)(C(C)C)OC3)cc2c1[Si](C(C)C)(C(C)C)OC2 | -0.41 | -0.506 (inactive) | -2.38 (inactive) | 0.256 (inactive) | -0.134 | -0.3 (inactive) | -0.208 | 0.257 | -0.58 | -0.287
O=C1OCC=C[C@H]2OC34C=CCN(c5ccc6ccccc6c5)C(=O)[C@H]3N(CCCO)C(=O)[C@@H]4[C@@H]12 (stereo not given in full) | -0.3 | 0.0281 (inactive) | -0.318 (inactive) | 0.0596 (inactive) | -0.309 | 0.993 (inactive) | 0.0061 | 0.0654 | 0.0404 | -0.186
COCCOC(=O)N1C(=O)[C@@]2(c3ccccc31)[C@H](C(=O)NC[C@H](O)c1ccccc1)[C@H]1C(=O)O[C@H](c3ccccc3)[C@H](c3ccccc3)N1[C@@H]2c1ccc(OCCO)cc1 | 1.54 | 1.98 (inactive) | 1.64 (inactive) | 6.18 (inactive) | 2.85 | 1.77 (inactive) | -0.066 | 1.81 | 1.04 | -0.023
CCCN1C(=O)[C@]2(COC(c3ccc(OCCCO)cc3)=N2)Cc2ccccc21 | 1.18 | -0.102 (inactive) | -2.37 (inactive) | -1.35 (inactive) | 2.88 | 0.525 (inactive) | 0.303 | 0.134 | 0.112 | -0.0774
COCCOC(=O)N1C(=O)[C@@]2(c3cc(C#CCC(C(=O)OC)C(=O)OC)ccc31)[C@H](c1ccccc1OCCO)N1[C@H](c3ccccc3)[C@H](c3ccccc3)OC(=O)[C@H]1[C@@H]2C(N)=O | 1.17 | 1.47 (inactive) | 0.951 (inactive) | 4.79 (inactive) | 2.74 | 1.12 (inactive) | 0.0074 | 0.726 | 1.1 | -0.0346
N#Cc1ccc(NN2C(C(O)C3CCCCC3)C=CC3C(=O)N(c4ccccc4)C(=O)C32)cc1 (stereo not given) | 1.45 | -0.21 (inactive) | 0.661 (inactive) | 2.46 (inactive) | 3.26 | -1.08 (inactive) | 0.217 | -0.0519 | 1.03 | 0.0065
COc1ccccc1CN1C(=O)c2ccccc2[C@@H](C(=O)NCCN2CCOCC2)[C@@H]1c1ccc(CO)cc1 | 0.663 | -0.884 (inactive) | 0.067 (inactive) | -0.805 (inactive) | 3.32 | 0.339 (inactive) | -0.0948 | 0.025 | 0.209 | -0.156
CCCCCN1CC=CC23O[C@@H]4/C=C\CCCOC(=O)C4[C@H]2C(=O)N(CCCCCCO)[C@@H]3C1=O (stereo not given in full) | -0.0832 | -3.85 (inactive) | -2.83 (inactive) | -2.64 (inactive) | 3.32 | 1.61 (inactive) | -0.147 | -0.471 | -0.0559 | 0.0538
CO[C@H]1O[C@H](CO)[C@@H](OC(=O)Nc2ccc(Oc3ccccc3)cc2)[C@H](OC(=O)Nc2ccccc2)[C@H]1OC(=O)Nc1ccccc1 | 1.55 | 1.48 (inactive) | 0.613 (inactive) | -1.75 (inactive) | 3.26 | 0.939 (inactive) | 0.286 | 0.7 | 1.13 | 0.13
CCOC(=O)C1=CC[C@@H](c2ccccc2Cl)N(S(=O)(=O)c2ccc(C)cc2)C1 | 0.98 | -2.37 (inactive) | 0.307 (inactive) | 0.661 (inactive) | 2.24 | -0.239 (inactive) | 0.264 | -0.434 | 1.04 | -0.178
Cc1ccc(S[C@]2(C(=O)NCC(C)C)CC(=O)N(Cc3ccccc3Cl)[C@@H]2c2ccc(CO)cc2)cc1 | -0.446 | -0.259 (inactive) | -0.751 (inactive) | -0.0993 (inactive) | 0.294 | -0.0077 (inactive) | -0.0216 | -1.98 | -1.5 | -0.228
Cc1cc(C)c(C(O)C2C=CC3C(=O)N(c4ccccc4)C(=O)C3N2Nc2ccc(C#N)cc2)c(C)c1 (stereo not given) | 1.12 | 0.674 (inactive) | 0.788 (inactive) | 2.16 (inactive) | 3.52 | 0.111 (inactive) | 0.512 | -0.0482 | 1.05 | 0.0905
Cc1ccc(S[C@]2(C(=O)NCC(C)C)CC(=O)N(Cc3ccccc3)[C@@H]2c2ccc(CO)cc2I)cc1 | 1.3 | -1.29 (inactive) | -0.927 (inactive) | 1.66 (inactive) | 2.55 | 0.0384 (inactive) | 0.124 | 0.8 | 0.905 | 0.0537
COC(=O)C(CC#Cc1ccc2c(c1)[C@]1(C(=O)N2)[C@H](c2ccc(OCCO)cc2)N2[C@H](c3ccccc3)[C@H](c3ccccc3)OC(=O)[C@H]2[C@@H]1C(=O)NC[C@H](O)c1ccccc1)C(=O)OC | 1.54 | 2.37 (inactive) | 0.31 (inactive) | 7.43 (inactive) | 2.41 | 1.89 (inactive) | -0.141 | 0.617 | 0.908 | -0.0856
O=C1OCCC=C[C@H]2OC34C=CCN(c5ccc6ccccc6c5)C(=O)[C@H]3N(CCCCCO)C(=O)[C@@H]4C12 (stereo not given in full) | 0.737 | -0.748 (inactive) | -1.64 (inactive) | -0.8 (inactive) | 2.42 | 1.12 (inactive) | -0.0953 | -0.586 | -0.039 | -0.157
O=C(O)[C@H]1C[C@H]2C(=O)NCC(=O)N2[C@H]1c1ccc(O)cc1 | 0.294 | -0.512 (inactive) | -0.81 (inactive) | -0.373 (inactive) | 1.05 | 1.68 (inactive) | -0.025 | 0.884 | 0.55 | 0.308
